Among all 64,000 compounds or so, about 2,200 (3.4%) were called active.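 The calls were made as follows: active = calcium fluorescence response, raw or row-and-column corrected B-score, differing from the plate sample mean either way at a set confidence level, mostly lower; inactive = the rest.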 The full list was thinned out, with actives kept by preference.

Sequence of Muscarinic acetylcholine receptor M1 (Rattus norvegicus) (P08482 whole entry, looked up): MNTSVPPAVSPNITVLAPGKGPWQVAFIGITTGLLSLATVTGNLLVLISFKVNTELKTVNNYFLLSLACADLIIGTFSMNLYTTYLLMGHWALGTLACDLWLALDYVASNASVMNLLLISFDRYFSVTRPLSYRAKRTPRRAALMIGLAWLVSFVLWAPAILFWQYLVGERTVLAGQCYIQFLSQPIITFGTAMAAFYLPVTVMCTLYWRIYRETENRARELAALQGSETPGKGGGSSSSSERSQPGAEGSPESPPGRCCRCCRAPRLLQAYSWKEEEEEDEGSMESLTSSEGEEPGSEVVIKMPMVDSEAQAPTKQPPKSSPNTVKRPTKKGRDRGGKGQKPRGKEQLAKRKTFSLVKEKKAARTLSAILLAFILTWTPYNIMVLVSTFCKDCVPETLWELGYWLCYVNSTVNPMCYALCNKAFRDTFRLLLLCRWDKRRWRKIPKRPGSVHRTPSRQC

This test has as its target Muscarinic acetylcholine receptor M1 (Rattus norvegicus) (UniProt P08482). The test can be described thus: blocks the rat M1 muscarinic receptor response to acetylcholine (AID 628). The settings on record: CHO-M1 cells, Fluo-4 calcium, ACh EC80 antagonist mode; at 10 µM; active compounds read low.
On to `O=C(COC(=O)c1ccc2c(c1)OCCO2)NCc1ccccc1`, for which the B-score is 0.116 (inactive).

Take `O=C(NCc1ccc(Cl)cc1)c1cc2c(nc3sccn32)s1`: the B-score is -0.593 (inactive).

For `Cn1c(=O)[nH]c(=O)c2c1nc(N1CCCCCC1)n2CC(=O)c1ccccc1`, the B-score is 0.41 (inactive).

Turning to `O=C(c1ccc(S(=O)(=O)N2CCOCC2)cc1)N1CCN(c2ccccc2)CC1`, the B-score is -2.93 (active).

Consider `Cc1cc(NC(=O)CCC2COc3ccccc3O2)no1` (stereo not drawn), for which the B-score is -0.711 (inactive).

For `CCC(=O)Nc1sc(C(=O)N2CCCCC2)c(C)c1C#N`, the B-score is -0.552 (inactive).

On to `CCCCN(CCCC)C(=O)CCS(=O)(=O)c1ccc2c(c1)n(C)c(=O)c(=O)n2C`, for which the B-score was -3.55 (active).

Turning to `Cc1cc(NC(=O)CSCc2nc(-c3cccc(Cl)c3)oc2C)no1`, the B-score was 0.32 (inactive).

With `O=C(C(c1ccccc1)c1ccccc1)N1CCN(CC(O)COc2ccccc2)CC1` (stereo not drawn), the B-score is -2.34 (active).

On to `CCc1ccc(N2CC(C(=O)NC3=NCCS3)CC2=O)cc1` (stereo not drawn), for which the B-score was -0.382 (inactive).

Regarding `CC(C)OCCCNc1ncnc2c1[nH]c1ccc(F)cc12`, the B-score is -5.34 (active).

On to `O=C(c1cn(-c2ccccc2)nc1-c1cccnc1)N1CCCCC1`, for which the B-score was 0.615 (inactive).

Regarding `CCCCC(CCC(=O)Nc1ccc(C(=O)OCC)cc1)C(=O)O` (stereo not drawn), the B-score is 0.867 (inactive).

Consider `COc1cc(C2C(C(=O)Nc3ccc(F)cc3)=C(C)Nc3nc(CCCO)nn32)cc(OC)c1OC` (stereo not drawn), for which the B-score was 0.464 (inactive).

Take `CCOC(=O)N1CCN(C(=O)C2CCN(c3ncnc4c3sc3cccc(F)c34)CC2)CC1`: the B-score is -6.68 (active).

For the molecule `CC1(C)NC(=O)N(CCOc2cccc(Oc3ccccc3)c2)C1=O`, the B-score is -0.997 (inactive).

For `CNC(=O)CN1C(=O)c2ccccc2S1(=O)=O`, the B-score is 0.00139 (inactive).

As to `COC(=O)c1ccc(NC(=O)C(C)N2C(=O)c3ccccc3C2=O)cc1` (stereo not drawn), the B-score was 0.608 (inactive).

In the case of `CCOC(=O)C1CCN(c2ncnc3c2oc2ccc(Br)cc23)CC1`, the B-score is 1.09 (inactive).

In the case of `COc1cc(C2C(C#N)=C(C)NC3=C2C(=O)CC(C)(C)C3)ccc1O` (stereo not drawn), the B-score was 0.109 (inactive).

Consider `Cc1ccc(-c2noc(CCC(N)=O)n2)cc1`, for which the B-score is 0.182 (inactive).

`CCOc1cc(C(=S)N2CCOCC2)ccc1O`: the B-score is -0.148 (inactive).

For the molecule `Cc1cccc(NC(=O)CSc2nnc(NC(=O)CN3CCOCC3)s2)c1`, the B-score is -0.445 (inactive).

`CNC(=O)CSc1nnnn1-c1ccc(C)cc1C`: the B-score is -0.461 (inactive).

As to `O=C(NCCCNC(=O)NC1CCCCC1)NC1CCCCC1`, the B-score is 0.589 (inactive).

Turning to `Cc1ccc(NC(=O)CN(C)S(=O)(=O)c2cnc[nH]2)cc1C`, the B-score was 0.0747 (inactive).

Regarding `COc1cc2cc(CN(CCN3CCCC3)C(=O)Nc3ccccc3Cl)c(=O)[nH]c2cc1OC`, the B-score is -0.424 (inactive).

For the molecule `COc1cc(-c2nn3c(-c4cccc(C)c4)nnc3s2)cc(OC)c1OC`, the B-score is 0.799 (inactive).

The record behind these values is PubChem BioAssay AID628 (Vanderbilt High Throughput Screening Facility, 2007).
